Assay results reported in PubChem BioAssay AID2284368 (EPA ToxCast).
Records with an inconclusive call do not appear. The source made the active and inactive calls. How the source made its calls: active means hit-call score of the fitted dose curve at least 0.9, where 1 is the maximum; inconclusive means response in the unintended direction; inactive means score below 0.9.

Target: Estrogen receptor (Homo sapiens) (UniProt P03372)
Experiment: ATG_hERa_EcoTox2: Attagene TRANS-FACTORIAL EcoTox-2 HepG2 Assay for human Estrogen Receptor (ER)
Description: ATG_EcoTox2 is a cell-based, multiplexed assay created by modifying the existing Attagene TRANS-FACTORIAL system to include a panel of nuclear receptors from some or all the following species: human (Homo sapiens), african clawed frog (Xenopus laevis), rainbow trout (Oncorhynchus mykiss), japanese medaka (Oryzias latipes), and zebrafish (Danio rerio). The ECOTOX2-FACTORIAL format uses HepG2, a human liver cell line, with measurements taken at 24 hours after chemical dosing in a 24-well plate. ATG_hERa_EcoTox2 is one of 29 assay components measured or calculated from the ATG_EcoTox2 assay. It is designed to make measurements of mRNA induction, a form of inducible reporter, as detected with fluorescence intensity signals by Reverse transcription polymerase chain reaction (RT-PCR) and Capillary electrophoresis technology.The assay endpoint ATG_hERa_EcoTox2 was analyzed in the positive analysis fitting direction relative to DMSO as the negative control and baseline of activity. Using a type of inducible reporter, measures of mRNA for gain-of-signal activity can be used to understand the reporter gene at the transcription factor-level as they relate to the gene ER. Furthermore, this assay endpoint can be referred to as a primary readout, because this assay has produced multiple assay endpoints where this one serves a reporter gene function. To generalize the intended target to other relatable targets, this assay endpoint is annotated to the nuclear receptor intended target family, where the subfamily is steroidal.
Human liver HepG2 cells are transiently transfected with multiple reporter transcription units (MRTUs) in 6-well plates using FuGene 6 reagent (Roche; 3 ml FuGene/1 mg DNA). The MRTU constructs are regulated by a cis-regulating element (promoter). Each RTU expresses a GAL4-UAS that regulates the transcription of a nearby target reporter gene sequence. A major difference between the CIS and TRANS system is that in CIS activities of endogenous TFs are measured, whereas the TRANS assay evaluates changes in activities of exogenous, chimeric NR-Gal4 proteins. […] At the end of 24 hour incubation, total RNA was isolated using TriZol reagent (Invitrogen). The isolated RNA is then reverse-transcribed using oligo(dT) primer and Mo-MLV reverse transcriptase (Invitrogen) with DNAse I (Ambion) treatment for 30 min. The one-tenth of the produced cDNA was amplified by PCR using Taq DNA polymerase (Invitrogen) and two reporter sequence-specific primers. […] The fragments were purified using Qiaquick PCR columns (Qiagen), analyzed on an ABI 3130xL genetic analyzer (Applied Biosystems) with peak positions identified by using a set of X-rhodamine (ROX)-labeled MapMarker1000 molecular weight standards (BioVentures). […]

Chain of Estrogen receptor (Homo sapiens) (P03372 whole entry, looked up): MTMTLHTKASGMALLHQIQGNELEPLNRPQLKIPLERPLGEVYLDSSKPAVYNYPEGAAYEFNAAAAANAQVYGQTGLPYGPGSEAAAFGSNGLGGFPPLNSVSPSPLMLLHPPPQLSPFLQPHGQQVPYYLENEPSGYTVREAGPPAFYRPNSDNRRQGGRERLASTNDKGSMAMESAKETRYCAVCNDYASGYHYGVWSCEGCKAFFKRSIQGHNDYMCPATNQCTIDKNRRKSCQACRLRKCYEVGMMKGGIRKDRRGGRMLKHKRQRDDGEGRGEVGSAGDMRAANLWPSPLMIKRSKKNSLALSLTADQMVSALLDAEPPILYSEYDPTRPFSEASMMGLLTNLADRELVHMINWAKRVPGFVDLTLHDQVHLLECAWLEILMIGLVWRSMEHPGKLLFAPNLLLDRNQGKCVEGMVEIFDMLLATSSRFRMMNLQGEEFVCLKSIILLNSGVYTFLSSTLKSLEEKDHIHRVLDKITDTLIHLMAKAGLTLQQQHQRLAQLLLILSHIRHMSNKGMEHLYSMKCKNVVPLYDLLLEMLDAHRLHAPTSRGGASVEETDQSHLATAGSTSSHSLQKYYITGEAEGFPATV

Structure (SMILES)	outcome	AC50
[Cl][Sn]([c]1ccccc1)([c]1ccccc1)[c]1ccccc1	inactive	
O=S(=O)(O)C(F)(F)C(F)(F)C(F)(F)C(F)(F)C(F)(F)C(F)(F)F		50 µM (active)
CCCCOCN(C(=O)CCl)c1c(CC)cccc1CC	inactive	
O=P(Oc1ccccc1)(Oc1ccccc1)Oc1ccccc1		3.41 µM (active)
